High-throughput results from PubChem.
KCNQ2 inh = KCNQ2 (rat) channel inhibition | O88943 | 310,000 compounds, 1.1% hits | AID 2156 | CHO-K1 KCNQ2, FluxOR thallium flux, 20 min; stronger effect = lower value | B-score at 10 µM;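 active means fluorescence ratio B-score at most minus 3 library SDs, with starting brightness B-score within 2 library SDs, cut at about -5.5 in these data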
KCNQ2 enhance = potentiators of rat KCNQ2 potassium channel | CHO-K1 KCNQ2, FluxOR thallium flux fluorescence; stronger effect = higher value | O88943 | B-score at 10 µM | 310,000 compounds, 0.54% hits;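 active means fluorescence ratio B-score at least 3 SD of library B-scores, with initial fluorescence B-score within 3 of them, cut at about 5.3 in these data; same plate scores as AID 2156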;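 further: B-score of peak minus minimum over baseline fluorescence ratio after K+ and Tl+ stimulus; positive B-score means potentiation of KCNQ2 with more thallium influx and brighter signal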
Kir21 confirm = confirmation of mouse Kir2.1 potassium channel inhibitors. 2,300 compounds, 41% hits. Kir2.1-expressing cells, FluxOR thallium flux fluorescence; stronger effect = lower value. shares compounds with KCNQ2 enhance. Tl flux remaining, % of negative control (stronger effect = lower value), % at 10 µM;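 active means Primary-screen hit whose thallium flux fell at least 3 control SD below untreated wells in both duplicates, with normal baseline fluorescence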
HEK293 Tl flux = parental HEK293 activity in Kir2.1 inhibitor counter-screen. parental HEK293 cells, FluxOR thallium flux fluorescence; 0% = unstimulated blank wells. 2,300 compounds, 19% hits. AID 2105. shares compounds with KCNQ2 enhance. FluxOR signal as % of negative control (100 = no effect), % at 10 µM;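 active means dye signal at least 3 control SD above or below untreated wells in both duplicates, raw fluorescence within 3, either direction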;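 further: percent is based on the flux ratio of peak minus minimum fluorescence over baseline F0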
Of the large screens only hits and unclear results are named; the others gave an inactive call (follow-up assays come after a bar, where shown). Shown are actives, neighbours in structure and some others; about 1.6% of the full set was active somewhere.

Cc1ccc(-c2cc(-c3ccccc3)cc(-c3ccccc3)[n+]2-c2ccccc2C(=O)O)cc1	none (no result: KCNQ2 enhance)
Cc1c2cnn(CC(=O)N3CCC4(CC3)OCCO4)c(=O)c2c(C)n1Cc1cccc(Cl)c1	none
Oc1ccc(C2NCc3ccccc3-n3cccc32)cc1Cl (configuration not stated)	none | Kir21 confirm 59.0% | HEK293 Tl flux inactive
COc1ccc(C)cc1NC1=NC(C)(C)CS1	none
Clc1cc(I)cc(Cl)c1NC1=NCCN1	none (no result: KCNQ2 enhance)
FC(F)(F)c1cccc(C2NCc3ccccc3-n3cccc32)c1 (configuration not stated)	none (no result: KCNQ2 enhance)
Cc1cc(-c2ccccc2)cc(-c2ccccc2)[n+]1CCc1ccccc1	KCNQ2 inh -5.7 | Kir21 confirm 45% | HEK293 Tl flux inactive
O=[N+]([O-])c1ccccc1-c1cc(-c2ccccc2)cc(-c2ccccc2)[n+]1Cc1ccccc1Cl	KCNQ2 inh -7.4 | Kir21 confirm 22% | HEK293 Tl flux inactive
CCOc1ccc(-n2c(O)c(C=NCCN3CCNCC3)c(=O)[nH]c2=O)cc1	none (no result: KCNQ2 enhance)
Cc1ccc(CC(=O)N2CCN(C)CC2)cc1	none
COc1cccc(C(=O)C2CN(C)CC2c2ccc(Cl)cc2)c1 (configuration not stated)	none (no result: KCNQ2 enhance) | Kir21 confirm 37.5% | HEK293 Tl flux inactive
Cc1cc(C)n(-c2ccc(NN=C(C#N)C#N)cc2)n1	none (no result: KCNQ2 enhance)
Cc1ccc2c(c1)C(c1ccccc1)=NCC(=O)N2C	none (no result: KCNQ2 enhance)
